ClpP mod – qHTS Assay for Activators of ClpP. ATP-dependent Clp protease proteolytic subunit (Bacillus subtilis (strain 168)), P80244. purified B. subtilis ClpP, FRET peptide cleavage, 20 min. Potency, µM (top dose mostly 57.5 µM), inactives show at the highest dose activity change, negative = active. 340,000 tested, 1.9% active; active = well fitted falling curve with a large enough effect; inconclusive = small, poorly fitted or top-dose-only effect; inactive = no such curve, though single readings can be large or run the other way; also: potency is read from the fitted curve at half-maximal effect; the source files actives as falling curves though it sought activators and does not explain the sign; nearly all actives have a fitted effect of over 65% in size
Target sequence (P80244 whole entry, looked up): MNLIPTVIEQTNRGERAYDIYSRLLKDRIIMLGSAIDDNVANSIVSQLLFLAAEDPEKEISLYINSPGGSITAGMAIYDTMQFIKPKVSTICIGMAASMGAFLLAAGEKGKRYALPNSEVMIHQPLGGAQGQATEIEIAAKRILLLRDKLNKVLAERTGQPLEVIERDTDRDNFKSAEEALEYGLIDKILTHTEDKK
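ClpP 10 microg/mL final, pH 8 Tris/KCl buffer with BSA, glycerol, Tween-20; compound pinned in; FRET-FV substrate; RT 20 min; Ex320/Em430; ΔFRET vs ADEP 5.8 microM, DMSO, no enzyme.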
DRD3 agonist – qHTS of D3 Dopamine Receptor Agonist: qHTS. D(3) dopamine receptor (Homo sapiens), P35462. D3R DiscoveRx beta-arrestin cells, luminescence, 90 min. max activation, %. 410,000 tested, 0.58% active. AID 652048, 2013; in the data active = max activation above about 30%; also: 0% is about no effect
Target sequence (P35462 whole entry, looked up): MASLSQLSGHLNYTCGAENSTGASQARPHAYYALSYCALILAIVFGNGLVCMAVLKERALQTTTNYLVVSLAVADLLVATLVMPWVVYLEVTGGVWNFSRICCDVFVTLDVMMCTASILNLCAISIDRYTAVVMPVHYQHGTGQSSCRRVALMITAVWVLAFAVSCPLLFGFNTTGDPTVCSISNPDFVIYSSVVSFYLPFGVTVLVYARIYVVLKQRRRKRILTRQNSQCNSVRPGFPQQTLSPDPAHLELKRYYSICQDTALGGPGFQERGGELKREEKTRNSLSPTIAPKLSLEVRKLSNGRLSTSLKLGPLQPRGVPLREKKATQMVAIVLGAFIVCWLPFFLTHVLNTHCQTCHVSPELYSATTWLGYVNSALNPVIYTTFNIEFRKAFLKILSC
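Agonist-mode cell screen: cells plated at 1500/well and incubated overnight at 37 °C, then exposed to library compounds for 90 min at 37 °C. Detection reagent was added for 30–60 min at room temperature, and luminescence was read.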
TDP1 cell CPT – qHTS for Inhibitors of human tyrosyl-DNA phosphodiesterase 1 (TDP1): qHTS in cells in presence of CPT | chicken DT40 Tdp1-/-;hTDP1 cells + 20 nM CPT, ATP luminescence, 48 h | Potency, µM (doses to about 46.2 µM), for the others: top-dose activity change, negative = growth inhibition, actives largely listed as inhibitors | 420,000 tested, 12% active; also: potency is read from the fitted curve at half-maximal effect; % is scaled to controls: 0 for no effect and ±100 for the full control effect; nearly all actives have a fitted effect of over 55% in size
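Chicken DT40 Tdp1-/- cells complemented with human TDP1, 400 cells/well, exposed to compounds plus 20 nM camptothecin for at least 48 h at 37 C; viability read as ATP content by CellTiter-Glo luminescence.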
IL-1B inflam inh – qHTS for Inhibitors of Inflammasome Signaling: IL-1-beta AlphaLISA Primary Screen; 360,000 tested, 4.7% active; activity change, % at 57.5 µM; THP-1 LPS/ATP IL-1B secretion, AlphaLISA, 16 h; hits give low values; in the data active = activity change below about -50%; inconclusive = mostly about -30% to -49%; also: % is scaled to controls: 0 for no effect and ±100 for the full control effect
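Secreted IL-1B measured by AlphaLISA bead assay after 16 h compound exposure of THP-1 cells; compounds (final up to 57.5 uM) added 1 h before LPS (250 ng/mL) and ATP (1.25 mM) stimulation; lower signal means less secretion.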
D3 antag – qHTS of D3 Dopamine Receptor Antagonist: qHTS. D(3) dopamine receptor (Homo sapiens), P35462. D3R cells, DiscoveRx beta-arrestin luminescence, antagonist mode; hits give low values. max response, negative = inhibition, %. 360,000 tested, 2.5% active; in the data active = max response below about -50%; inconclusive = no clear call, values can overlap the other calls; also: % is scaled to controls: 0 for no effect and ±100 for the full control effect
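Cells plated overnight at 1500 cells/well, then exposed to library compounds with dopamine controls for 90 minutes at 37 degrees C. DiscoveRx reagent added for 30–60 minutes at room temperature; luminescence read, quantitative HTS format.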
DT40 TDP1 no CPT – qHTS for Inhibitors of human tyrosyl-DNA phosphodiesterase 1 (TDP1): qHTS in cells in absence of CPT | DT40 Tdp1-/- hTDP1 cells, no CPT, ATP luminescence, 48 h | Potency, µM (doses to about 46.2 µM), without a hit: at the highest dose activity change, negative = growth inhibition, actives largely listed as inhibitors | 420,000 tested, 15% active; also: potency is read from the fitted curve at half-maximal effect; % is scaled to controls: 0 for no effect and ±100 for the full control effect; nearly all actives have a fitted effect of over 55% in size
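Camptothecin absent (DMSO only). Human TDP1-complemented DT40 knockout cells, 400 cells/well, 37 °C for minimum 48 hr; ATP measured via CellTiter-Glo, 30 min dark incubation, luminescence.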
* marks the source's active call; other numbers are inactive results; ? = inconclusive; nt = not tested or not shown; ! = not active in a repeat; [ ] = remark or other dose. Sampled rows, rich in hits. Any-hit rate of the full collection: about 21%. Unless noted, calls follow the shape of the dose curve; as a rule, active = well fitted inhibition curve with a large enough effect; inconclusive = small, poorly fitted or top-dose-only effect; inactive = flat fitted curve, though single readings scatter.

SMILES	ClpP mod	DRD3 agonist	TDP1 cell CPT	IL-1B inflam inh	D3 antag	DT40 TDP1 no CPT
O=C(Nc1cccc(C(F)(F)F)c1)C1CCCN1S(=O)(=O)c1cccc2nsnc12 (stereo unspecified)	2.1%	9.6	18.4µM*	nt	nt	?
COc1cc(C(O)CN)ccc1O (stereo unspecified)	1.6%	14.1	2.7%	-4.0	20.0	1.1%
COc1ccc(CN2Cc3cnnn3-c3ccccc3C2C)cc1 (stereo unspecified)	0.9%	-35.7	?	21.2	-16.0	16.4µM*
N#Cc1cc2c(nc1SCC(=O)Nc1ccc(C(F)(F)F)cc1)C1CCN2CC1	9.0%	4.0	13µM*	nt	nt	23.1µM*
COc1ccc(CN2Cc3cc(-c4ccc(OC)cc4)ccc3-n3nncc3C2)cc1	?	0.7	20.6µM*	-1.5	50.0	18.4µM*
C[C@@H]1CN([C@H](C)CO)C(=O)c2c(c3ccccc3n2C)-c2ccccc2CO[C@H]1CN(C)C(=O)c1cc(Cl)cc(Cl)c1	-4.1%	-3.4	-24.5%	5.9	-1.7	?
Cc1ccc2c(c1)C(c1ccccc1)=NCC(=O)N2C	0.6%	-2.2	-14.9%	0.0	1.5	-20.7%
O=C(O)C1(Br)CC12c1ccccc1-c1ccccc12 (stereo unspecified)	-0.6%	-4.5	14.9%	26.9	?	2.6%
CCOc1nc(NC(C)C)nc(N2CC3CC(C2)c2cccc(=O)n2C3)n1 (stereo unspecified)	-12.1%	2.6	18.4µM*	15.2	5.3	?
COc1ccccc1N1CCN(C(=O)c2cc3c(-c4ccccc4F)nn(C)c3s2)CC1	-9.7%	56.0*	?	nt	nt	6.51µM*
N[C@@H](CCP(=O)(O)O)C(=O)O	nt	nt	1.6%	nt	nt	0.9%
CC(NC(=O)N1CC1(C)C)c1ccccc1 (stereo unspecified)	nt	6.1	1.7%	-2.9	4.9	-18.8%
C[C@]12CCC3C(CC[C@H]4C[C@H](O)CC[C@]34C)C1[C@@H](O)[C@@H](O)[C@@H]2O (stereo partly specified)	-0.8%	3.5	10.7%	6.3	14.1	-9.3%
Cc1ccccc1OCCCn1cc(C(=O)C(=O)N2CCOCC2)c2ccccc21	-3.0%	1.3	?	-2.7	0.1	?
CN(C)c1ccc(C(O)P(=O)(OC2CCCCC2)OC2CCCCC2)cc1 (stereo unspecified)	nt	-2.6	?	-10.8	3.0	-29.6%
Cc1ccccc1OCCN=Cc1c(O)n(C)c(=O)n(C)c1=O	-0.6%	0.1	?	25.8	26.2	20.6µM*
Cn1cccc1-c1cccnc1	nt	nt	-7.8%	nt	nt	-1.5%
COc1ccc(C2NCCc3[nH]cnc32)cc1 (stereo unspecified)	nt	0.9	17.7%	-20.3	-4.0	-3.7%
COc1ccc(OC(=O)N(C)C[C@H]2OCc3cnnn3CCCC(=O)N([C@@H](C)CO)C[C@H]2C)cc1	-1.0%	1.5	-0.6%	8.6	15.3	10.7%
CCOC(=O)c1c(-n2c(C)cc(C=C3C(=O)NC(=S)NC3=O)c2C)sc2c1CCCC2	4.2%	-5.7	23.1µM*	-109.6*	-6.6	18.4µM*
Cc1ccc(C(=O)Nc2ccc(Cl)cc2C(=O)c2ccccc2)cc1	0.8%	-9.5	-11.2%	-0.6	-9.6	-3.8%
COC(/C(C)=C/C=C/C(C)=C/c1coc(C)n1)C(C)C1CC(O)C2(C)OC2C=CC(C)C2CC(CC(=O)O2)CC2OC2C(=O)O1 (stereo unspecified)	-4.1%	3.0	0.116µM*	29.5	-7.1	0.0184µM*
Cc1ccc(NC(=O)C2CCN(C(=O)c3cnn(-c4ccccc4)c3-n3cccc3)CC2)cc1Cl	-3.5%	2.9	?	nt	nt	13µM*
C=C1[C@H]2C[C@H]3[C@H]4N5C[C@]6(C)CCC[C@]47[C@H]([C@H]2O)[C@]3(C[C@]5(O)[C@H]67)[C@@H]1O	-2.6%	-15.5	11.4%	4.4	36.4	8.9%
COc1ccc(N(CC(=O)Nc2cccc(SC)c2)S(C)(=O)=O)cc1Cl	-0.3%	8.4	-23.0%	-0.3	-1.3	?
SMILES	ClpP mod	DRD3 agonist	TDP1 cell CPT	IL-1B inflam inh	D3 antag	DT40 TDP1 no CPT
CCCC1(CCC)C(=O)NC(=NCc2ccccc2)NC1=O	1.5%	3.0	10.3µM*	20.9	?	13µM*
O=C(Nc1ccccc1C(F)(F)F)c1cccn(Cc2ccccc2)c1=O	27.6%	-1.0	?	nt	nt	18.4µM*
Cn1c(O)c(C=NC2CCCCCC2)c(=O)[nH]c1=S	1.1%	-5.6	-17.0%	-9.4	10.6	14.7%
CC(N)Cc1c[nH]c2ccc(Cl)cc12 (stereo unspecified)	1.6%	4.8	-12.2%	-20.8	21.3	-29.1%
Cc1ccccc1C(=O)Nc1sc2c(c1C(=O)O)CCC(C(C)(C)C)C2 (stereo unspecified)	0.1%	6.0	10.3µM*	nt	nt	4.61µM*
CC12CCCCC1=NC(c1ccc(Br)cc1)N2O (stereo unspecified)	3.4%	-2.9	-15.4%	13.4	-12.6	-8.6%
Cc1cc(C(=O)Cn2nnc(-c3ccc(Cl)cc3)n2)c(C)n1-c1ccccc1	-18.3%	10.4	-18.2%	?	-2.7	?
NC(Cc1ccccc1Cl)c1nn[nH]n1 (stereo unspecified)	1.3%	2.8	13.8%	16.9	0.9	-10.1%
CCC1CN1P(=O)(Oc1ccc(Cl)cc1)N1CC1CC (stereo unspecified)	-0.8%	1.5	?	-13.4	-8.3	?
COc1cc2c(cc1OC)[C@H]1C(=O)c3ccc4c(c3O[C@H]1CO2)C[C@@H](C(C)(C)O)O4	-1.1%	2.7	14.6µM*	18.6	38.9	11.6µM*
CCc1ccc(-n2c(=O)c3sc4ccccc4c3n(CC(=O)NC3CCCC3)c2=O)cc1	4.6%	2.1	?	nt	nt	?
O=C(O)CC[N+](=O)[O-]	2.4%	20.5	-0.9%	-9.3	16.6	-9.6%
COC(=O)C1=C(c2cccc(OCc3ccccc3)c2)C[C@@H]2CC[C@H]1N2C(=O)NCc1ccccc1C(F)(F)F	-5.0%	-28.6	20.6µM*	-11.2	?	23.1µM*
O=c1c2ccccc2nc(/C=C/c2ccc(O)cc2)n1-c1ccc(O)cc1	-6.9%	2.7	?	-13.7	17.8	?
O=S(=O)(O)C(F)(F)C(F)(F)C(F)(F)C(F)(F)C(F)(F)C(F)(F)C(F)(F)C(F)(F)F	nt	-14.7	-21.0%[92.5 µM]	nt	nt	?
